Experiment [1] deals with Klebsiella pneumoniae. As to conditions: Concentration 32 ug.mL-1; ASSAY_TEST Inhibition of Bacterial Growth; detection method Absorption (OD600); MEDIA CAMHB; plate type 384well; NBS; CORNING #3640; time 18 hr.
The subject of experiment [2] is Candida albicans. As to conditions: 32 ug/mL.
For experiment [3], the system named is Cryptococcus neoformans. Particulars: Concentration 32 ug.mL-1; ASSAY_TEST Inhibition of Fungal Growth; detection method Resazurin; Absorption (OD600-OD570); plate type 384well; NBS; CORNING #3640. For orientation: The colour change of resazurin is a common sign of viable cells or microbes.

SMILES strings stand for the structures. Potency and affinity values are given separately.

A word on the Inhibition: it is the change of the read-out against control, counted positive when it falls.

As to `COc1cccc(Nc2ccccc2)c1-c1c(Cl)cc(Br)cc1Cl`, the Inhibition in experiment [1] is 24.48%; in experiment [2], 23.8%; in experiment [3], 9.7%.

For the compound `Cc1cc(C)c(Nc2ccccc2-c2ccc([N+](=O)[O-])cc2)c(C)c1`, the values for the Inhibition in experiment [1], in experiment [2] and in experiment [3] were -16.56%, 7.08% and 1.01%, respectively.

Consider `O=[N+]([O-])c1ccc(-c2ccccc2Nc2ccccc2)c(Cl)c1`, for which the Inhibition in experiment [1] worked out at 13.74%; in experiment [2], 10.1%; in experiment [3], 1.38%.

With `COc1ccc(Nc2ccccc2-c2ccc([N+](=O)[O-])cc2)cc1`, the results for the Inhibition in experiment [1], in experiment [2] and in experiment [3] were 12.08%, 5.77% and 2.27%, respectively.

Consider `O=[N+]([O-])c1ccc(-c2ccccc2Nc2ccccc2)cc1F`, for which the Inhibition was found to be 14.23% in experiment [1], 8.22% in experiment [2] and 3.42% in experiment [3].

Consider `O=[N+]([O-])c1ccc(-c2cccc3c2[nH]c2ccccc23)cc1`, for which the results for the Inhibition in experiment [1], in experiment [2] and in experiment [3] were 2.37%, 4.69% and -0.08%, respectively.

For the compound `O=[N+]([O-])c1ccc(-c2ccccc2N(Cc2ccccc2)c2ccccc2)cc1`, the results for the Inhibition in experiment [1], in experiment [2] and in experiment [3] were 8.4%, 8.51% and 2.22%, respectively.

On to `CN(c1ccccc1)c1ccccc1-c1ccc([N+](=O)[O-])cc1`, for which the figures for the Inhibition in experiment [1], in experiment [2] and in experiment [3] were 13.85%, 4.63% and 1.49%, respectively.

Consider `O=[N+]([O-])c1ccc2c3ccccc3n(-c3ccccc3)c2c1`, for which the Inhibition in experiment [1] amounted to 5.72%; in experiment [2] it was 8.19%; in experiment [3], 2.74%.

Take `N#Cc1ccc(-c2ccccc2Nc2ccccc2)cc1`: the figures for the Inhibition in experiment [1], in experiment [2] and in experiment [3] were 9.14%, 10.8% and 2.95%, respectively.

For `COc1cc([N+](=O)[O-])ccc1-c1c(Nc2ccccc2)cccc1OC`, the Inhibition is 14.15% in experiment [1], 5.26% in experiment [2] and -2.27% in experiment [3].

With `c1ccc(Nc2ccccc2-c2ncccn2)cc1`, the figures for the Inhibition in experiment [1], in experiment [2] and in experiment [3] were 8.33%, 12.1% and 7.92%, respectively.

Values taken from ChEMBL document CHEMBL4513137, “CO-ADD screening of University of Manchester (UK) compounds”.
